Experimental data published in PubChem BioAssay AID1159580 (chemical genetic matrix, 2015).
“And” between values parts separate entries of the source, which are not always exact repeats. Equal entries are not always repeated. Hit rate of the full screen: of about 5,500 compounds, about 2,000 (36%) were called active. Another 18% or so got no clear call; they are omitted. Rule as the data show it: active = normalized growth mostly below about 0.91 (no sharp cut-off); inconclusive = no clear call, values can overlap the other calls; inactive = mostly above about 0.92. The list shows a part of the results.

Assay: chemical genetic growth profiling, strain panel (AID 1159580);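 also: tested at 20 µM; growth read once vehicle control cultures reached saturation at 30 °C; 1 = growth at the plate median or of vehicle wells; lower values mean less growth of the strain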
Settings: S. cerevisiae deletion strains, growth OD

Measured: normalized growth

CN(C)C(=O)C(CCN1CCC(O)(c2ccc(Cl)cc2)CC1)(c1ccccc1)c1ccccc1
active: locus YER155C, strain BEM2 (second series), hits give low values 0.843
inactive: locus YAL013W, strain DEP1, hits give low values 1.01 | locus YAL021C, strain ccr4, hits give low values 0.984 | locus YAL026C, strain drs2, hits give low values 0.999 | locus YAL030W, strain snc1, hits give low values 1 | locus YAL040C, strain CLN3, hits give low values 0.979 | locus YBL061C, strain skt5, hits give low values 0.99 | locus YBR009C, strain hhf1, hits give low values 0.993 | locus YBR021W, strain FUR4, hits give low values 0.977 | locus YBR023C, strain chs3, hits give low values 1.01 | locus YBR171W, strain sec66, hits give low values 0.988 | locus YBR229C, strain ROT2, hits give low values 0.997 | locus YBR231C, strain swc5, hits give low values 0.965 | locus YBR279W, strain paf1, hits give low values 0.995 | locus YCL011C, strain gbp2, hits give low values 0.989 | locus YCL016C, strain dcc1, hits give low values 0.994 | locus YCL029C, strain bik1, hits give low values 1.03 | locus YCL061C, strain MRC1 (second series), hits give low values 0.996 | locus YCL061C, strain MRC1, hits give low values 0.988 | locus YCL069W, strain vba3, hits give low values 0.991 | locus YCR088W, strain abp1, hits give low values 1 | locus YDL005C, strain med2, hits give low values 0.988 | locus YDL035C, strain GPR1, hits give low values 0.965 | locus YDL040C, strain nat1, hits give low values 0.994 | locus YDL074C, strain BRE1, hits give low values 0.979 | locus YDL101C, strain DUN1, hits give low values 1 | locus YDL134C, strain PPH21, hits give low values 1.01 | locus YDL185W, strain tfp1, hits give low values 1.02 | locus YDL192W, strain arf1, hits give low values 1.02 | locus YDR001C, strain nth1, hits give low values 1 | locus YDR069C, strain doa4, hits give low values 1 | locus YDR101C, strain arx1, hits give low values 1.01 | locus YDR137W, strain rgp1, hits give low values 1.11 | locus YDR150W, strain NUM1, hits give low values 1.01 and 0.999 | locus YDR159W, strain sac3, hits give low values 0.999 | locus YDR162C, strain NBP2, hits give low values 1 | locus YDR195W, strain ref2 0.949 | locus YDR297W, strain sur2, hits give low values 1 | locus YDR318W, strain mcm21, hits give low values 1.01 | locus YDR334W, strain swr1, hits give low values 1.01 | locus YDR335W, strain msn5, hits give low values 1 | locus YDR363W, strain ESC2, hits give low values 0.967 | locus YDR388W, hits give low values 1.02 | locus YDR392W, strain spt3, hits give low values 0.797 | locus YDR502C, strain sam2, hits give low values 1.01 | locus YEL003W, strain gim4, hits give low values 0.993 | locus YEL037C, strain rad23, hits give low values 1 | locus YEL061C, strain CIN8 (second series), hits give low values 1.01 | locus YEL061C, strain CIN8, hits give low values 1 | locus YER002W, strain NOP16, hits give low values 1.01 | locus YER015W, strain faa2, hits give low values 0.967 | locus YER016W, strain bim1, hits give low values 0.996 | locus YER110C, hits give low values 1.02 | locus YER111C, strain swi4, hits give low values 0.98 | locus YER155C, strain BEM2, hits give low values 1.01 | locus YER167W, strain BCK2, hits give low values 0.981 | locus YFR010W, strain ubp6, hits give low values 0.988 | locus YGL078C, strain dbp3, hits give low values 1.01 | locus YGL086W, strain mad1, hits give low values 0.989 | locus YGL167C, strain pmr1, hits give low values 0.99 | locus YGL173C, strain kem1, hits give low values 0.981 | locus YGL227W, strain vid30, hits give low values 1 | locus YGL240W, strain doc1, hits give low values 0.956 | locus YGL248W, strain PDE1, hits give low values 1 | locus YGL253W, strain hxk2, hits give low values 1.02 | locus YGR078C, strain PAC10, hits give low values 1 and 0.987 | locus YGR135W, strain pre9, hits give low values 1.01 | locus YGR229C, strain SMI1, hits give low values 1.01 | locus YGR252W, strain gcn5, hits give low values 0.871 | locus YHR013C, strain ard1, hits give low values 0.955 | locus YHR027C, strain rpn1, hits give low values 0.999 | locus YHR030C, strain SLT2, hits give low values 1.01 and 0.969 | locus YHR079C, strain IRE1 (second series), hits give low values 1.02 | locus YHR079C, strain IRE1, hits give low values 0.987 | locus YHR094C, strain hxt1, hits give low values 1.01 | locus YHR129C, strain ARP1, hits give low values 1 | locus YHR142W, strain chs7, hits give low values 1.01 | locus YHR200W, strain rpn10, hits give low values 0.997 | locus YIL066C, strain RNR3, hits give low values 1 | locus YIL073C, strain SPO22, hits give low values 1.05 | locus YIL125W, strain kgd1, hits give low values 1.01 | locus YIR030C, strain dcg1, hits give low values 1.02 | locus YJL092W, strain hpr5, hits give low values 0.994 | locus YJL095W, strain BCK1 (second series), hits give low values 0.993 | locus YJL095W, strain BCK1, hits give low values 1 and 0.99 | locus YJL115W, strain asf1, hits give low values 0.978 | locus YJL129C, strain trk1, hits give low values 0.941 | locus YJL134W, strain LCB3, hits give low values 1.01 | locus YJL154C, strain vps35, hits give low values 0.998 | locus YJL164C, strain tpk1, hits give low values 0.994 | locus YJL166W, strain qcr8, hits give low values 0.967 | locus YJL168C, strain set2, hits give low values 1.01 | locus YJL187C, strain SWE1 (second series), hits give low values 1.02 | locus YJR043C, strain POL32, hits give low values 0.986 | locus YJR066W, strain TOR1, hits give low values 0.928
